Inconclusive results are not listed. Values without a mark were called inactive. Active and inactive are the calls of the source. The call rests on the fitted dose curve; in most records, active means well fitted cell-killing curve with a large enough effect in the repeat runs (not every such curve was filed as active); inconclusive means weak or mixed curves, or effect the other way; inactive means no such curve, though single readings can be large or run the other way.
assay: qHTS assay to identify small molecule antagonists of the farnesoid-X-receptor (FXR) signaling pathway - cell viability counter screen (AID 743221); settings: FXR-bla HEK293T viability, CellTiter-Glo luminescence, 16 h; series mostly up to 62.6 µM; further: nearly all actives have a fitted effect of over 50% in size
From the text: National Center for Advancing Translational Sciences [NCATS]
NIH Chemical Genomics Center [NCGC]
U.S. Environmental Protection Agency [EPA]
National Institutes of Environmental Health Sciences [NIEHS]
National Toxicology Program [NTP]
U.S. Food and Drug Administration [FDA]
The farnesoid-X-receptor (FXR), a nuclear hormone receptor, is highly expressed in liver, intestine, kidney and adrenal cortex. Natural ligands of FXR are the bile acids (Cholic acid, Chenodeoxy cholic acid etc). FXR is an important regulator of diverse metabolic pathways, including the bile acid homeostasis, lipid and glucose metabolisms. FXR regulates the expression of target genes by binding either as a monomer or as a heterodimer with the retinoid X receptor (RXR). Numerous studies have reported that FXR exerts protective function during cholestasis, diabetes, liver regeneration, and cancer. To identify compounds that inhibit FXR signaling, GeneBLAzer FXR-UAS-bla HEK 293T cell line (Invitrogen, Carlsbad, CA) containing a beta-lactamase reporter gene under the control of a UAS response element was used to screen the Tox21 10K compound library. The cytotoxicity of the Tox21 compound library against the FXR-bla cell line was tested in parallel by measuring the cell viability using CellTiter-Glo assay in the same wells.
Tox21 Assay Protocol Summary:
FXR-bla cells were dispensed at 5000 cells/5uL/well in 1536-well black wall/clear bottom plates using a Multidrop Combi (Thermo Fisher Scientific, Waltham, MA) dispenser. After the assay plates were incubated at 37 C and 5% CO2 for 5 h, 23 nL of compounds dissolved in DMSO, positive controls or DMSO only was transferred to the assay plate by a Pintool station (Kalypsys, San Diego, CA), followed by addition of 1 uL Chenodeoxycholic acid (50 uM, final concentration in the wells). The assay plates were incubated at 37C for 16 h. After 1 uL of LiveBLAzerTM B/G FRET substrate was added using a Bioraptr Flying Reagent Dispenser (FRD) workstation (Beckman Coulter, Indianapolis, IN), the plates were incubated at room temperature for 2 h, and fluorescence intensity was measured by an Envision plate reader (PerkinElmer, Shelton, CT). For cell viability readout that measures cytotoxicity, 4uL/well of CellTiter-Glo reagent was added into the assay plates using a Bioraptr FRD. After 30 min incubation at room temperature, the luminescence intensity in the plates was measured using a ViewLux plate reader (PerkinElmer).
On the % scale 0 is the no-effect control and ±100 the full control effect.

SMILES | outcome | activity change, negative = cytotoxicity
CC(=O)OC(C)OC(=O)C(C)c1ccc(-c2ccccc2)c(F)c1 (stereo not given) | inactive | –
O=C1c2ccccc2C(=O)N1CCl | inactive | –
COC(=O)CCc1ccc(OCC(O)CNC(C)C)cc1 (stereo not given) | inactive | –
NNc1nnc(NN)c2ccccc12 | inactive | –
CC(=O)Nc1ccc(S(=O)(=O)Cl)cc1 | inactive | –
Cc1cccc(OCC(O)CNC(C)(C)C)c1C (stereo not given) | inactive | –
C[Si](C)=O | – | -2.54% [at 5.95 µM]
O=C(CS(=O)Cc1ccco1)NC/C=C\COc1cc(CN2CCCCC2)ccn1 (stereo not given) | inactive | –
O=C(CCN1CCN(CCO)CC1)N1c2ccccc2Sc2ccc(C(F)(F)F)cc21 | inactive | –
COC(=O)[C@@H]1[C@H]2C[C@H]3c4[nH]c5ccccc5c4CCN3C[C@@H]2CC[C@@H]1O | inactive | –
CNS(=O)(=O)CCc1ccc2[nH]cc(C3CCN(C)CC3)c2c1 | inactive | –
C=Cc1ccccn1 | inactive | –
Cc1cc2cc3c(C)cc(=O)oc3c(C)c2o1 | inactive | –
C=C(C)C1CCC(C)(O)CC1 (stereo not given) | inactive | –
COC(=O)CCCCCCCC(=O)OC | inactive | –
CN1C(C)(C)CCCC1(C)C | inactive | –
CC(=O)CCCCn1c(=O)c2c(ncn2C)n(C)c1=O | inactive | –
FC(F)(F)c1ccccc1-n1ccnc1 | inactive | –
CN(C)c1ccc(C=O)cc1 | inactive | –
C=C(C)C(=O)OCCN(CC)CC | inactive | –

SMILES | outcome | activity change, negative = cytotoxicity
O=C1c2cccc3c2[C@H](CCC3)CN1[C@@H]1CN2CCC1CC2 | inactive | –
Cc1cc(C(C)(C)C)c(O)c(C)c1CC1=NCCN1 | inactive | –
Cc1cccc2nccnc12 | inactive | –
Cc1cccc(C)c1NC(=O)c1ccccc1C(=O)O | inactive | –
CCCCCCCCCCl | inactive | –
O=C(O)CCSSCCC(=O)O | inactive | –
CC(C)CCCCOC(=O)c1ccccc1C(=O)OCCCCC(C)C | inactive | –
CCCCCCOC(=O)CC | inactive | –
COc1ccc(OC)c(Cl)c1 | inactive | –
Cc1cc(NC(=O)C2=C(O)c3ccccc3S(=O)(=O)N2C)no1 | inactive | –
Nc1ccc(S(=O)(=O)Nc2ccc(Cl)nn2)cc1 | inactive | –
CC(CC=O)CCCC(C)(C)O (stereo not given) | inactive | –
CC(C)(C)c1cc(CCC(=O)NN)cc(C(C)(C)C)c1O | inactive | –
O=C(/N=N/C(=O)OCc1ccccc1)OCc1ccccc1 | inactive | –
CCCCCCCCCCCCCC | inactive | –
CCCC/C=C/C=C\C=O | inactive | –
O=C(O)Cc1ccc(Cl)cc1Cl | inactive | –
CN=C(NC#N)Nc1ccc(C2=NNC(=O)CC2C)cc1 (stereo not given) | inactive | –
Cc1c(I)c(=O)n(-c2ccccc2)n1C | inactive | –
BrCCCCCBr | inactive | –

Source: PubChem BioAssay (Tox21)
